Results published in PubChem BioAssay (Tox21).
Several values for one entry are separate records, joined by “and”; a condition that tells them apart may be missing. Equal entries are not always repeated. Results filed as inconclusive are left out. Some structures have more than one record in an assay (separate samples or runs), and their calls can disagree. Activity calls are given as the source filed them. Calls follow the shape of the dose curve; as a rule, active = well fitted curve in the direction sought with a large enough effect in the repeat runs; inconclusive = weak or mixed curves; inactive = no such curve, though single readings can be large; an effect the other way counts as inactive or inconclusive.

How the values were obtained:
[1] = A CellTox Green Cytotoxicity Assay to monitor cytotoxicity in HEK293 cells - 40 hour (AID 1224871); also: nearly all actives have a fitted effect of over 45% in size
How it was run: (§1)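 Homogeneous no-lysis format: HEK293 cell suspension mixed with CellTox Green reagent, seeded, incubated 5 h at 37 C/5% CO2, then dosed by pintool with compound in DMSO.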

[2] = qHTS RealTime-Glo MT Cell Viability Assay in HEK293 cells - 16 hour (AID 1224872); also: top concentration of the series differs between compounds; nearly all actives have a fitted effect of over 50% in size
How it was run: (§2)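 Cells + reagent dispensed (600 cells/well, HEK293) → 5 h at 37 C/5% CO2 → 23 nL compound in DMSO pinned → 40 h at 37 C → luminescence read at 0, 8, 16, 24, 32, 40 h.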

[3] = qHTS RealTime-Glo MT Cell Viability Assay in HEK293 cells - 40 hour (AID 1224874); settings: RealTime-Glo luminescence; max response: stronger effect = lower value; also: nearly all actives have a fitted effect of over 50% in size; also: potency is read from the fitted curve at half-maximal effect
How it was run: (§3)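 Measured as luminescence from the same continuously cultured HEK293 wells at successive time points (0, 8, 16, 24, 32, 40 h) after compound addition. Reagent present from seeding; dosing at 5 h; incubation 37 C.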

[4] = A CellTox Green Cytotoxicity Assay to monitor cytotoxicity in HEK293 cells - 24 hour (AID 1224875); also: series mostly up to about 77 µM; nearly all actives have a fitted effect of over 45% in size
How it was run: as §1

[5] = A CellTox Green Cytotoxicity Assay to monitor cytotoxicity in HepG2 cells - 16 hour (AID 1224876); also: nearly all actives have a fitted effect of over 45% in size
How it was run: (§4)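 Fluorescent DNA-binding dye, 600 HepG2 cells/well, 5 h preincubation then compound in DMSO; same plates read at 0–40 h, 37 C.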

[6] = qHTS RealTime-Glo MT Cell Viability Assay in HepG2 cells - 32 hour (AID 1224877); also: nearly all actives have a fitted effect of over 55% in size; also: potency is read from the fitted curve at half-maximal effect
How it was run: (§5)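 Real-time, nonlytic viability: 600 HepG2 cells/well mixed with NanoLuc enzyme plus prosubstrate; 5 h settle, compound (DMSO) added by pintool; luminescence monitored over 40 h at 37 C.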

[7] = A CellTox Green Cytotoxicity Assay to monitor cytotoxicity in HepG2 cells - 24 hour (AID 1224878); also: nearly all actives have a fitted effect of over 45% in size; also: potency is read from the fitted curve at half-maximal effect
How it was run: as §4

[8] = A CellTox Green Cytotoxicity Assay to monitor cytotoxicity in HepG2 cells - 40 hour (AID 1224879); also: nearly all actives have a fitted effect of over 40% in size; also: potency is read from the fitted curve at half-maximal effect
How it was run: as §4

[9] = qHTS RealTime-Glo MT Cell Viability Assay in HEK293 cells - 0 hour (AID 1224880)
How it was run: as §3

[10] = A CellTox Green Cytotoxicity Assay to monitor cytotoxicity in HEK293 cells - 32 hour (AID 1224881); also: nearly all actives have a fitted effect of over 40% in size
How it was run: as §1

[11] = A CellTox Green Cytotoxicity Assay to monitor cytotoxicity in HepG2 cells - 0 hour (AID 1224882); also: nearly all actives have a fitted effect of over 35% in size
How it was run: as §4

[12] = A CellTox Green Cytotoxicity Assay to monitor cytotoxicity in HepG2 cells - 32 hour (AID 1224883); also: nearly all actives have a fitted effect of over 50% in size; also: potency is read from the fitted curve at half-maximal effect
How it was run: as §4

[13] = A CellTox Green Cytotoxicity Assay to monitor cytotoxicity in HEK293 cells - 8 hour (AID 1224884); also: nearly all actives have a fitted effect of over 35% in size
How it was run: as §1

[14] = qHTS RealTime-Glo MT Cell Viability Assay in HepG2 cells - 16 hour (AID 1224885); also: nearly all actives have a fitted effect of over 50% in size
How it was run: as §5

[15] = qHTS RealTime-Glo MT Cell Viability Assay in HEK293 cells - 8 hour (AID 1224887)
How it was run: as §3

[16] = A CellTox Green Cytotoxicity Assay to monitor cytotoxicity in HEK293 cells - 16 hour (AID 1224888); also: nearly all actives have a fitted effect of over 35% in size
How it was run: as §1

[17] = qHTS RealTime-Glo MT Cell Viability Assay in HepG2 cells - 0 hour (AID 1224889); also: nearly all actives have a fitted effect of over 50% in size
How it was run: as §5

[18] = A CellTox Green Cytotoxicity Assay to monitor cytotoxicity in HepG2 cells - 8 hour (AID 1224890); also: nearly all actives have a fitted effect of over 45% in size
How it was run: as §4

[19] = qHTS RealTime-Glo MT Cell Viability Assay in HepG2 cells - 8 hour (AID 1224873); also: nearly all actives have a fitted effect of over 55% in size
How it was run: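 Real-time viability: cells seeded at 600 per well together with NanoLuc and cell-permeant prosubstrate, compounds added after 5 h incubation. Luminescence tracked at 0, 8, 16, 24, 32 and 40 h of exposure.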

[20] = qHTS RealTime-Glo MT Cell Viability Assay in HEK293 cells - 24 hour (AID 1224886)
How it was run: as §2
% is scaled to controls: 0 for no effect and ±100 for the full control effect.

COP(=O)(OC)C(O)C(Cl)(Cl)Cl (stereo not drawn)
inactive: Potency [1] | Potency [2] | max response [3] -4.55% and 3.86% | Potency [4] | Potency [5] | Potency [6] | Potency [7] | Potency [8] | outcome [9] | Potency [10] | Potency [11] | Potency [12] | Potency [13] | Potency [14] | Potency [15] | Potency [16] | Potency [17] | Potency [18]

CCCCCCn1cc[n+](C)c1
active: Potency [3] 19.7 µM [middle of 5 runs]
inactive and 50 µM (active): Potency [6]
inactive: Potency [1] | Potency [19] | Potency [4] | Potency [7] | Potency [8] | outcome [9] | Potency [10] | Potency [11] | Potency [12] | Potency [13] | Potency [14] | Potency [15] | Potency [16] | Potency [17] | Potency [18]

O=C(O)c1ccccc1O
inactive: Potency [1] | Potency [2] | max response [3] 2.39% [middle of 5 runs] | Potency [4] | Potency [5] | Potency [6] | Potency [7] | Potency [8] | outcome [9] | Potency [10] | Potency [11] | Potency [12] | Potency [13] | Potency [14] | Potency [15] | Potency [16] | Potency [17] | Potency [18]

O=c1[nH]c(=O)n(Cl)c(=O)n1Cl
inactive: Potency [1] | Potency [2] | max response [3] 3.74% and 3.92% and 2.88% | Potency [4] | Potency [6] | Potency [7] | Potency [8] | outcome [9] | Potency [10] | Potency [11] | Potency [12] | Potency [13] | Potency [14] | Potency [15] | Potency [16] | Potency [17] | Potency [18]

Nc1ccccc1
inactive: Potency [1] | Potency [2] | max response [3] -1.34% [middle of 4 runs] | Potency [4] | Potency [6] | Potency [7] | Potency [8] | outcome [9] | Potency [10] | Potency [11] | Potency [12] | Potency [13] | Potency [14] | Potency [20] | Potency [15] | Potency [16] | Potency [17] | Potency [18]

O=[N+]([O-])c1ccccc1O
inactive: Potency [1] | Potency [2] | max response [3] 3.7% and -2.87% and 7.99% | Potency [4] | Potency [6] | Potency [7] | Potency [8] | outcome [9] | Potency [10] | Potency [11] | Potency [12] | Potency [13] | Potency [14] | Potency [20] | Potency [15] | Potency [16] | Potency [17] | Potency [18]

O=[N+]([O-])O
inactive: Potency [1] | Potency [2] | Potency [4] | Potency [5] | Potency [6] | Potency [7] | Potency [8] | outcome [9] | Potency [10] | Potency [11] | Potency [12] | Potency [13] | Potency [14] | Potency [15] | Potency [16] | Potency [17] | Potency [18]

O=P1(N(CCCl)CCCl)NCCCO1 (stereo not drawn)
inactive: Potency [1] | Potency [2] | max response [3] 4.44% and 0.328% and -5.68% | Potency [4] | Potency [6] | Potency [7] | Potency [8] | outcome [9] | Potency [10] | Potency [11] | Potency [12] | Potency [13] | Potency [14] | Potency [15] | Potency [16] | Potency [17] | Potency [18]

Cc1cc(-c2ccc(N)c(C)c2)ccc1N
inactive and 43.6 µM (active): Potency [7] | Potency [8] | Potency [12]
inactive: Potency [1] | Potency [2] | max response [3] -20.5% and -19.5% and -26% | Potency [4] | Potency [6] | outcome [9] | Potency [10] | Potency [11] | Potency [13] | Potency [14] | Potency [20] | Potency [15] | Potency [16] | Potency [17] | Potency [18]

COCC(=O)N(c1c(C)cccc1C)C(C)C(=O)OC (stereo not drawn)
inactive: Potency [1] | Potency [2] | max response [3] 7.37% and 3.62% and 0.316% | Potency [4] | Potency [6] | Potency [7] | Potency [8] | outcome [9] | Potency [10] | Potency [11] | Potency [12] | Potency [13] | Potency [14] | Potency [20] | Potency [15] | Potency [16] | Potency [17] | Potency [18]

O=C(O)COc1ccc(Cl)cc1Cl
inactive: Potency [1] | Potency [2] | max response [3] 5.16% [middle of 6 runs] | Potency [4] | Potency [6] | Potency [7] | Potency [8] | outcome [9] | Potency [10] | Potency [11] | Potency [12] | Potency [13] | Potency [14] | Potency [15] | Potency [16] | Potency [17] | Potency [18]
